Test results as given in PubChem BioAssay.
Values without a mark were called inactive. For part of these data: Results with a measured potency or affinity are listed apart. The source made the active and inactive calls. Unless noted, the rule behind the calls is not given here.

Tests used:
[1] = antimalarial activity against Dd2 strain (AID 2302;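 active = growth inhibition above 50% at the single 2 µM test dose, taken to imply half-maximal potency below 2 µM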;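 note: 0% = DMSO untreated growth and 100% = chloroquine plus artemisinin killed control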); settings: P. falciparum Dd2 in RBCs, LDH growth readout, 72 h; at 2 µM; stronger effect = higher value
[2] = human hepatoma cell viability loss – ATP luminescence, cytotoxicity control for P. falciparum antimalarial project, primary screen (AID 2303;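 active = inhibition above 50%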;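 note: 0% = DMSO wells and 100% = digitonin-killed cells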); settings: HepG2 viability, 24-48 h, at 10 µM, stronger effect = higher value
[3] = biological target: L-lactate dehydrogenase (Plasmodium falciparum (isolate CDC / Honduras)) (UniProt Q27743); assay: PfLDH activity inhibition – cell lysate, 3D7 strain, counter-screen for P. falciparum growth inhibition project (AID 2304);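 note: 0% = vehicle and 100% = reference inhibitor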; settings: P. falciparum 3D7 crude extract, LDH APAD/NBT absorbance; at 2 µM; stronger effect = higher value
[4] = inhibition of 3D7 malaria parasite growth – strain 3D7 (AID 2306);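 note: 0% = DMSO wells and 100% = chloroquine plus artemisinin control wells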; settings: P. falciparum 3D7 erythrocytic growth, LDH absorbance, 72 h; at 2 µM; stronger effect = higher value
[5] = biological target: Calcium-dependent protein kinase 1 (Plasmodium falciparum (isolate 3D7)) (UniProt P62344); assay: PfCDPK1 kinase inhibitors, biochemical, TCAMS library (AID 1159585; cut-off not given, nearly all actives have IC50 up to about 0.98 µM;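 note: inhibitors leave more ATP so luminescence rises with inhibition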); settings: recombinant PfCDPK1, Kinase-Glo ATP depletion luminescence
[6] = biological target: Plasmodium falciparum protein kinase 6 (PK6, PF3D7_1337100) (UniProt Q8IDW1); assay: PfPK6 kinase inhibitors, biochemical, TCAMS library (AID 1159586); settings: recombinant PfPK6, Kinase-Glo ATP depletion luminescence
[7] = biological target: Protein kinase 7 (PK7), Plasmodium falciparum 3D7 (PF3D7_0213400) (UniProt Q7YTF7); assay: inhibition of Plasmodium PK7 catalytic activity – biochemical, TCAMS antimalarial set, Kinase-Glo luminescence (AID 1159587); settings: recombinant PfPK7, Kinase-Glo ATP depletion luminescence
[8] = biological target: Calcium-dependent protein kinase 4 (Plasmodium falciparum (isolate 3D7)) (UniProt Q8IBS5); assay: PfCDPK4 kinase inhibitors, biochemical, TCAMS library (AID 1159588; cut-off not given, nearly all actives have IC50 up to about 0.91 µM); settings: recombinant PfCDPK4, Kinase-Glo ATP depletion luminescence
Chain of Calcium-dependent protein kinase 4 (Plasmodium falciparum (isolate 3D7)) (Q8IBS5 whole entry, looked up): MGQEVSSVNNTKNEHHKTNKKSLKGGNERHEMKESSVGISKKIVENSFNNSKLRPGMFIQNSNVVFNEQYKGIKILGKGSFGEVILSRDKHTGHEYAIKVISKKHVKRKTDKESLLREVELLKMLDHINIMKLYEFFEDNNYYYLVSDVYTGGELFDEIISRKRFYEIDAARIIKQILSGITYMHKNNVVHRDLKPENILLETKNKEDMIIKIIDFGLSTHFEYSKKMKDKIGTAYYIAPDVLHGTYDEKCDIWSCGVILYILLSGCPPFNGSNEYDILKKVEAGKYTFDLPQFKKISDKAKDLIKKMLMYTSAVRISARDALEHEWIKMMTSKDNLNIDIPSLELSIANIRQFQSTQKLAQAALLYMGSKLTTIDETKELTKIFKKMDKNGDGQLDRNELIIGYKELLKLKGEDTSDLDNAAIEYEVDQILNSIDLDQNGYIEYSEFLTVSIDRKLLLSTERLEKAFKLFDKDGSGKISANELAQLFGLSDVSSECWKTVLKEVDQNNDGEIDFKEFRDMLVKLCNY

Chain of Calcium-dependent protein kinase 1 (Plasmodium falciparum (isolate 3D7)) (P62344 whole entry, looked up): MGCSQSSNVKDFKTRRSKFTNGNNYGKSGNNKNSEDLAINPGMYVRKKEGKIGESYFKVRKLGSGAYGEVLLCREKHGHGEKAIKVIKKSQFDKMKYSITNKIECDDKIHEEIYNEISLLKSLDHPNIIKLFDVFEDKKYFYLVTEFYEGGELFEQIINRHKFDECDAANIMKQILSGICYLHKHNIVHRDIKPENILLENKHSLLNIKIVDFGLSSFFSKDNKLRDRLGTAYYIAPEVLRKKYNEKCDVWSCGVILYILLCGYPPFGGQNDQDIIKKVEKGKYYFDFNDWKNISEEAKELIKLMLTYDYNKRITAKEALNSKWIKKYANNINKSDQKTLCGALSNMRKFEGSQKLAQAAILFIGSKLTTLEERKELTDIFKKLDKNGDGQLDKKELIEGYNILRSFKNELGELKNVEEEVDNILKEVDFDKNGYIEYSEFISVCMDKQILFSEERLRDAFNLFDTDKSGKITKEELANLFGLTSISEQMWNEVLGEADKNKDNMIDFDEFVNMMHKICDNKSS
Chain of Protein kinase 7 (PK7), Plasmodium falciparum 3D7 (PF3D7_0213400) (Q7YTF7 1-343): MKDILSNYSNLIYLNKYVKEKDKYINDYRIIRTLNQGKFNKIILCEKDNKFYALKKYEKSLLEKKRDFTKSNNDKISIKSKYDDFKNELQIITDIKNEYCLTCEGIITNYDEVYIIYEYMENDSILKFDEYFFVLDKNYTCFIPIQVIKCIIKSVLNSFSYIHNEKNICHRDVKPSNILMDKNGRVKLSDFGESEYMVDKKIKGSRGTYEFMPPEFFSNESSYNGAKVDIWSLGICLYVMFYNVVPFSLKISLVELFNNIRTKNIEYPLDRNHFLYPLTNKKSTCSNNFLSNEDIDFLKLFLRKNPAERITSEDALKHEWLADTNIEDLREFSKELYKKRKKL
Chain of Plasmodium falciparum protein kinase 6 (PK6, PF3D7_1337100) (Q8IDW1 1-305): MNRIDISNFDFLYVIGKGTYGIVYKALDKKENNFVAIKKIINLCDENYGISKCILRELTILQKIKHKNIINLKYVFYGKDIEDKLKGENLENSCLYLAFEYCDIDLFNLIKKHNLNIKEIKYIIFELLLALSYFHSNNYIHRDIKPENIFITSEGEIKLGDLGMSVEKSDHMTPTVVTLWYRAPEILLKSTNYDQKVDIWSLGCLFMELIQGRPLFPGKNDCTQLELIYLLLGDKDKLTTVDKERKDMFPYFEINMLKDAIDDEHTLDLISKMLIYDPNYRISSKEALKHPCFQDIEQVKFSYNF
Chain of L-lactate dehydrogenase (Plasmodium falciparum (isolate CDC / Honduras)) (Q27743 whole entry, looked up): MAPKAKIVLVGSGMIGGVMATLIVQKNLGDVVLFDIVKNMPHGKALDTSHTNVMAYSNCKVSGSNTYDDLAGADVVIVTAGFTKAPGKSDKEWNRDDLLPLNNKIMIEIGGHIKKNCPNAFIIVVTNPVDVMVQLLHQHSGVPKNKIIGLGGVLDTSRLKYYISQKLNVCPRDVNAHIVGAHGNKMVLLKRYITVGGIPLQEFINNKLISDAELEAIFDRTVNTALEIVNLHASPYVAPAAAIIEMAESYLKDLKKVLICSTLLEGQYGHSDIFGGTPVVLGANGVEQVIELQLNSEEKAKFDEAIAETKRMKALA

Row | SMILES | growth inhibition [1] | inhibition [2] | inhibition [3] [%] | growth inhibition [4] | outcome [5] | outcome [6] | outcome [7] | outcome [8]
1 | COc1ccc(CNCc2ccc(-c3ccc(-c4nc5ccc(C(F)(F)F)cc5[nH]4)s3)cc2)cc1 | 98% (active) | 38% | -1 | 100% (active) | inactive | inactive | inactive | inactive
2 | Cc1cccc(C)c1CNc1cccc(-c2nc(C)c(C)[nH]2)c1 | 44% | 58% (active) | -3 | 99% (active) | inactive | inactive | inactive | inactive
3 | CCN(CC)C(=O)C(=O)c1c[nH]c2ccc(Cl)cc12 | 96% (active) | 1% | 0 | 96% (active) | inactive | inactive | inactive | inactive
4 | Fc1ccc2[nH]cc(CCNCc3ccc(-c4cccc(-c5nc6ccccc6[nH]5)c4)cc3)c2c1 | 99% (active) | 69% (active) | -3 | 100% (active) | inactive | inactive | inactive | inactive
5 | O=C(Nc1cccc(-c2nn3ncccc3c2-c2ccnc(Nc3cccc(C(F)(F)F)c3)n2)c1)c1c(F)cccc1F | 68% (active) | 49% | -2 | 97% (active) | inactive | inactive | inactive | inactive
6 | O=C(C=Cc1ccc(Cl)c(Cl)c1)NCCCCCN1CCC(CCCNS(=O)(=O)c2ccc(F)cc2)CC1 | 20% | 52% (active) | 4 | 93% (active) | inactive | inactive | inactive | inactive
7 | O=C(Nc1ccc(-c2ccc(-c3nc4ccc(C(F)(F)F)cc4[nH]3)s2)cc1)c1cnc[nH]1 | 61% (active) | 66% (active) | 5 | 92% (active) | inactive | inactive | inactive | inactive
8 | COc1cc(NC(=O)/C=C/c2cc(F)cc(F)c2F)cc(OCCN2CCCCC2)c1 | 80% (active) | 10% | 0 | 102% (active) | inactive | inactive | inactive | inactive
9 | O=C(c1cc(-c2ccccc2O)on1)N1CCN(C(c2ccccc2)c2ccccc2)CC1 | 88% (active) | 12% | 1 | 97% (active) | inactive | inactive | inactive | inactive
10 | Cc1cccc2[nH]c(-c3cccc(-c4ccc(NC(=O)Nc5ccc(Cl)c(Cl)c5)cc4)c3)nc12 | 83% (active) | 53% (active) | 7 | 102% (active) | inactive | inactive | inactive | inactive
11 | O=C1[C@H]2C(c3ccc(Cl)c(Cl)c3)N3CC(OCc4ccccc4)CC3(C(=O)O)[C@H]2C(=O)N1c1ccc(Br)cc1 (some centres not stated) | 86% (active) | 14% | 2 | 104% (active) | inactive | inactive | inactive | inactive
12 | COc1cc(-c2nc(-c3ccccc3)c(-c3ccccc3)[nH]2)cc(OC)c1O | 90% (active) | 5% | -2 | 100% (active) | inactive | inactive | inactive | inactive
13 | CC(C)c1cccc(OCC2CCN(c3ccc(C(=O)Nc4ccccc4)cn3)CC2)c1 | 90% (active) | 9% | 4 | 95% (active) | inactive | inactive | inactive | inactive
14 | CC(C)C[C@H](NC(=O)[C@H](Cc1ccccc1)N(C[C@H](Cc1ccccc1)NC(=O)OC(C)(C)C)C(=O)C(F)(F)F)C(=O)NC1CCN(Cc2ccccc2)CC1 | 82% (active) | 13% | -5 | 92% (active) | inactive | inactive | inactive | inactive
15 | Cc1cccc(C)c1NC1=NC(=S)N(c2cccc(Cl)c2)C12CCC(C(C)(C)C)CC2 (configuration not stated) | 53% (active) | 4% | -14 | 87% (active) | inactive | inactive | inactive | inactive
16 | COc1ccc(C2NCCc3c2[nH]c2ccccc32)cc1CN1CCN(c2ccc(F)cc2)CC1 (configuration not stated) | 56% (active) | 37% | -1 | 97% (active) | inactive | inactive | inactive | inactive
17 | CC(=O)Oc1c(C(=O)C2CCC(C(C)(C)C)CC2)c(OC(C)=O)c2ccccc2c1OC(C)=O (configuration not stated) | 96% (active) | 9% | 2 | 96% (active) | inactive | inactive | inactive | inactive
18 | CC(NC(=O)c1ccc(O)c(-c2ccc(Cl)c(Cl)c2)c1)C(=O)NC1CCCCC1 (configuration not stated) | 82% (active) | -5% | -2 | 96% (active) | inactive | inactive | inactive | inactive
19 | Fc1cccc(C=NNc2ccnc3ccccc23)c1 | 72% (active) | 3% | 7 | 103% (active) | inactive | inactive | inactive | inactive
20 | O=C(/C=C/c1ccc(Cl)c(Cl)c1)NCCCCCN1CCCC(CNC(=O)c2sc3ccccc3c2Cl)C1 (configuration not stated) | -3% | 42% | 4 | 98% (active) | inactive | inactive | inactive | inactive

Row | SMILES | growth inhibition [1] | inhibition [2] | inhibition [3] [%] | growth inhibition [4] | outcome [5] | outcome [6] | outcome [7] | outcome [8]
21 | COc1cc(C(=O)N2CCOC(CCN3CCC[C@H]3C(=O)Nc3ccccc3)(c3ccc(Cl)c(Cl)c3)C2)cc(OC)c1OC (some centres not stated) | 88% (active) | 3% | -2 | 98% (active) | inactive | inactive | inactive | inactive
22 | CN(C)CCCOC(=O)c1cc2cc(-c3ccccc3)ccc2n1S(=O)(=O)Cc1ccccc1 | 70% (active) | 13% | -5 | 101% (active) | inactive | inactive | inactive | inactive
23 | CCc1ccc(NC(=O)C=NN=C(N)N)cc1 | 3% | 13% | -2 | 100% (active) | inactive | inactive | inactive | inactive
24 | C[C@H](NC(=O)c1c(CN2CCC(NC(=O)CC(C)(C)C)CC2)c(-c2cccs2)nc2ccccc12)C1CCCCC1 | 70% (active) | -3% | -3 | 91% (active) | inactive | inactive | inactive | inactive
25 | O=C(NC1CCCc2ccccc21)[C@@H]1CCCN1C(=O)c1ccc(O)c(-c2ccc(Cl)c(Cl)c2)c1 (some centres not stated) | 99% (active) | -6% | -2 | 99% (active) | inactive | inactive | inactive | inactive
26 | CC(C)c1sc(-c2ccc(C(C)(C)C)cc2)nc1C(=O)NCCCN1CCCC1=O | 92% (active) | -2% | 1 | 96% (active) | inactive | inactive | inactive | inactive
27 | O=C(Nc1ccc(-c2nc3ccccc3[nH]2)cc1)C1CCN(Cc2ccccc2)CC1 | 82% (active) | 12% | 4 | 100% (active) | inactive | inactive | inactive | inactive
28 | Cc1ccc2[nH]c(-c3ccccc3N)cc2c1 | 8% | 11% | 8 | 97% (active) | inactive | inactive | inactive | inactive
29 | Cc1cc(N2CCCC2)nc(Nc2ccc(NC(=O)C3CCCC3)cc2)n1 | 81% (active) | 27% | 1 | 102% (active) | inactive | inactive | inactive | inactive
30 | CCCCCNc1ccnc2cc(Cl)ccc12 | 99% (active) | 12% | -2 | 97% (active) | inactive | inactive | inactive | inactive
31 | COc1ccc2nccc([C@@H](O)CN3CCC(NCc4ccc5nsnc5c4)CC3)c2c1 | 64% (active) | 12% | 3 | 95% (active) | inactive | inactive | inactive | inactive
32 | Cc1nc(N)nc(N)c1OCc1ccc(Cl)c(Cl)c1 | 5% | 14% | -2 | 97% (active) | inactive | inactive | inactive | inactive
33 | N#Cc1ccc2c(c1)CCN(CCC1CCC(NC(=O)/C=C/c3cnc4ccccc4c3)CC1)CC2 (configuration not stated) | 21% | 22% | -1 | 87% (active) | inactive | inactive | inactive | inactive
34 | CCC(C)CN1C(=O)C(c2ccccc2)(c2ccccc2)N=C1N (configuration not stated) | 79% (active) | 11% | 4 | 98% (active) | inactive | inactive | inactive | inactive
35 | CCN(CC)C(=NCCCCCCN=C(/N=C(/N)Nc1ccc(Br)cc1)N(CC)CC)/N=C(/N)Nc1ccc(Br)cc1 | 95% (active) | -7% | -5 | 96% (active) | inactive | inactive | inactive | inactive
36 | O=C(c1ccccc1)N(Cc1ccccc1-c1ccc(CNCCc2ccccc2)cc1)C1CCN(Cc2ccccc2)CC1 | 69% (active) | 95% (active) | -7 | 95% (active) | inactive | inactive | inactive | inactive
37 | O=C(Nc1ccsc1)Nc1cccc(-c2cccc(-c3nc4ccc(F)cc4[nH]3)c2)c1 | 41% | 46% | 2 | 100% (active) | inactive | inactive | inactive | inactive
38 | CC(C)(C)OC(=O)NCc1ccc(Nc2nnc(-c3cccc(C(=O)NCc4cc(C(F)(F)F)cc(C(F)(F)F)c4)c3)o2)cc1 | 13% | 4% | 0 | 90% (active) | inactive | inactive | inactive | inactive
39 | COc1ccc(-c2cnc3ccc(NCc4ccc(S(N)(=O)=O)cc4)nn23)cn1 | 98% (active) | 16% | 0 | 98% (active) | inactive | inactive | inactive | inactive
